Measurements reported in the supplement of paper PMC12350171.
Where a name gives a salt, the structure may show the parent alone.

tested on: P. vulgatus RND KO; experiment: growth AUC normalised to DMSO control (median) (fraction of control); higher = less growth inhibition, active = hit call of the paper; settings: 20 µM;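 active = normalised median growth AUC below 0.1 of DMSO control; inactive = AUC 0.1 or higher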
Outline: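 Each strain went through two overnight passages under anaerobic conditions before growth in mGAM in 96-well plates, starting at OD578 0.01, with each compound from the approved-drug library at 20 μM and 1% DMSO. Inside an anaerobic incubator, OD578 was recorded every hour for 24 h. Growth curves were cut off at entry into stationary phase, and the area under the curve was calculated by the trapezoidal rule and normalised to vehicle wells on the same plate. Reported values are medians of three biological replicates.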
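Note: active when median AUC fell below 0.1.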

Row | SMILES | growth AUC normalised to DMSO control
1 | CC(=O)Oc1ccc(C(c2ccc(OC(C)=O)cc2)c2ccccn2)cc1 [Bisacodyl] | 1.02 (inactive)
2 | O=C(O)c1cc(/N=N/c2ccc(S(=O)(=O)Nc3ccccn3)cc2)ccc1O [Sulfasalazine] | 1 (inactive)
3 | COc1ccc2c(c1)c(CC(=O)O)c(C)n2C(=O)c1ccc(Cl)cc1 [Indomethacin] | 0.967 (inactive)
4 | CC(=O)Oc1c(C)cccc1C(=O)O [Cresopirine] | 0.998 (inactive)
5 | O=P(O)(O)C(O)(Cc1cccnc1)P(=O)(O)O [Risedronic acid monohydrate] | 0.976 (inactive)
6 | COc1ccc(C(=O)CC(=O)c2ccc(C(C)(C)C)cc2)cc1 [Avobenzone] | 0.939 (inactive)
7 | C[C@]12CC[C@@H]3c4ccc(O)cc4CC[C@H]3[C@@H]1C[C@@H](O)[C@@H]2O [Estriol] | 0.979 (inactive)
8 | CC1=C(C)C(=O)C(C(CCCCCC(=O)O)c2ccccc2)=C(C)C1=O (stereo not drawn) [Seratrodast] | 0.944 (inactive)
9 | CC(=O)[C@H]1CC[C@H]2[C@@H]3CCC4=CC(=O)CC[C@]4(C)[C@H]3CC[C@]12C [Progesterone] | 0.0182 (active)
10 | OCCN1CCN(CC/C=C2/c3ccccc3Sc3ccc(C(F)(F)F)cc32)CC1 [Flupentixol dihydrochloride cis-(Z)] | 0.946 (inactive)
11 | O=C(O)c1cccnc1 [Niacin] | 1.05 (inactive)
12 | C[C@H]1[C@H](OC(=O)CCC(=O)O)O[C@@H]2O[C@@]3(C)CC[C@H]4[C@H](C)CC[C@@H]1[C@@]24OO3 [Artesunate] | 1.01 (inactive)
13 | CN1CC(O)c2cc(N=NC(N)=O)c(O)cc21 (stereo not drawn) [Carbazochrome] | 0.999 (inactive)
14 | CN[C@@H]1[C@@H](O[C@H]2O[C@H](CO)[C@@H](N)[C@H](O)[C@H]2O)OC2C[C@@H](N)[C@@H](O[C@H]3[C@H](O)[C@@H](O)[C@H](N)C[C@@H]3N)OC2[C@@H]1O (stereo partly drawn) [Apramycin] | 1 (inactive)
15 | O=C1[C@H](CC[C@H](O)c2ccc(F)cc2)[C@@H](c2ccc(O)cc2)N1c1ccc(F)cc1 [Ezetimibe] | 0.901 (inactive)
16 | C=C(CC)C(=O)c1ccc(OCC(=O)O)c(Cl)c1Cl [Ethacrynic acid] | 0.994 (inactive)
17 | O=C(C1CCCCC1)N1CC(=O)N2CCc3ccccc3C2C1 (stereo not drawn) [Praziquantel] | 0.997 (inactive)

Row | SMILES | growth AUC normalised to DMSO control
18 | CC#CCn1c(N2CCC[C@@H](N)C2)nc2c1c(=O)n(Cc1nc(C)c3ccccc3n1)c(=O)n2C [Linagliptin] | 0.987 (inactive)
19 | Nc1c(CC(=O)O)cccc1C(=O)c1ccc(Br)cc1 [Bromfenac] | 1.04 (inactive)
20 | Cn1c(=O)c2nc[nH]c2n(C)c1=O [Theophylline monohydrate] | 1.02 (inactive)
21 | Cc1cc2nc3c(=O)[nH]c(=O)nc-3n(C[C@H](O)[C@H](O)[C@H](O)CO)c2cc1C [Riboflavine] | 1.11 (inactive)
22 | COC1=CC(=O)C[C@@H](C)[C@]12Oc1c(Cl)c(OC)cc(OC)c1C2=O [Griseofulvin] | 0.99 (inactive)
23 | CC(C)NC[C@H](O)COc1cccc2ccccc12 [(S)-(-)-Propranolol hydrochloride] | 1.04 (inactive)
24 | CCCCCCOc1ccccc1C(N)=O [Exalamide] | 1.01 (inactive)
25 | CN/C(=N\CCSCc1nc[nH]c1C)NC#N [Cimetidine] | 0.995 (inactive)
26 | Cc1ncc([N+](=O)[O-])n1CCO [Metronidazole] | 0.0156 (active)
27 | N=C(N)c1ccc(OCCCCCOc2ccc(C(=N)N)cc2)cc1 [Pentamidine isethionate] | 0.591 (inactive)
28 | Cc1cc(/C=C/c2ccc3cc(N(C)C)ccc3[n+]2C)c(C)n1-c1ccccc1 [Pyrvinium pamoate] | 1.01 (inactive)
29 | COc1cc(NS(=O)(=O)c2ccc(N)cc2)ncn1 [Sulfamonomethoxine] | 1.02 (inactive)
30 | Cc1ncc(C[n+]2csc(CCO)c2C)c(N)n1 [Thiamine hydrochloride] | 0.978 (inactive)
31 | O=c1[nH]cnc2c1ncn2[C@H]1CC[C@@H](CO)O1 [Didanosine] | 1 (inactive)
32 | CN1CCC[C@@H]1Cc1c[nH]c2ccc(CCS(=O)(=O)c3ccccc3)cc12 [Eletriptan] | 1.04 (inactive)
33 | Cc1ccc(/C(=C\CN2CCCC2)c2ccccn2)cc1 [Triprolidine hydrochloride] | 1 (inactive)
